Screening results: PubChem BioAssay, National Center for Advancing Translational Sciences (NCATS)
MmCpn inh: blocks the Methanococcus maripaludis chaperonin Mm-Cpn; purified Mm-Cpn ATPase, ADP Transcreener TR-FRET; Potency, µM (doses to about 76.9 µM), for the others: at the top dose activity, negative = inhibition, actives largely listed as inhibitors; hit rate 0.031% among 330,000; note: potency is the fitted concentration of half-maximal effect; % is set by controls: 0 for no effect and ±100 for the full control effect; nearly all actives have a fitted effect of over 80% in size
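Purified archaeal chaperonin (25 nM final) was preincubated with compound for 10 min at 37°C, then ATP (10 uM final) was added for 30 min at 37°C in Tris pH 7.4/KCl/MgCl2/DTT buffer. ADP was quantified by HTRF Transcreener TR-FRET.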
gsp antag: antagonists of gsp mutant (McCune-Albright syndrome) | gsp-mutant cells, cAMP HTRF, 30 min | Potency, µM (top dose mostly 76.9 µM), for the others: top-dose activity change, negative = inhibition, actives largely listed as inhibitors | hit rate 0.4% among 340,000 | AID 624288; calls by dose curve; cell line not stated here;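 note: intracellular cAMP measured with PDE inhibitor Ro 20-1724 present during compound exposure; potency is the fitted concentration of half-maximal effect; % is set by controls: 0 for no effect and ±100 for the full control effect; nearly all actives have a fitted effect of over 65% in size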
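G418-selected cells were plated in DMEM/10% FBS for 16-24 h at 37C, then treated with compounds plus the PDE inhibitor […] (300 uM solution added) for 30 min at 37C. Intracellular cAMP was measured by HTRF after 30 min lysis at room temperature.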
gsp agonist: gsp mutant agonism; gsp mutant cells, cAMP HTRF, 30 min; Potency, µM (doses to about 76.9 µM), for inactives: top-dose activation (cAMP increase), usual class: activators; hit rate 0.13% among 340,000; AID 624287; active = well fitted activation curve with a large enough effect; inconclusive = small, poorly fitted or top-dose-only effect, or another doubt; inactive = no such curve, though single readings can be large or run the other way; cell line not stated here;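 note: phosphodiesterase inhibitor Ro 20-1724 added with compounds to block cAMP breakdown; potency is the fitted concentration of half-maximal effect; nearly all actives have a fitted effect of over 60% in size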
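Cells in DMEM/10% FBS with G418 were pretreated with compounds in DMSO plus […] (300 uM stock) for 30 min at 37C. cAMP was measured by HTRF (cAMP-d2 plus anti-cAMP antibody-K) after 30 min at room temperature.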
RXFP1 agonist: agonists of human relaxin receptor RXFP1 | Potency, µM (highest dose often 57.5 µM), for the others: top-dose activation, hits mostly activators | HEK293T-RXFP1 cAMP TR-FRET, 30 min; response scale: percent of porcine relaxin response, buffer zero | Q9HBX9 | hit rate 0.3% among 370,000; note: potency is the fitted concentration of half-maximal effect; % is set by controls: 0 for no effect and ±100 for the full control effect; nearly all actives have a fitted effect of over 60% in size
Target sequence (Q9HBX9 whole entry, looked up): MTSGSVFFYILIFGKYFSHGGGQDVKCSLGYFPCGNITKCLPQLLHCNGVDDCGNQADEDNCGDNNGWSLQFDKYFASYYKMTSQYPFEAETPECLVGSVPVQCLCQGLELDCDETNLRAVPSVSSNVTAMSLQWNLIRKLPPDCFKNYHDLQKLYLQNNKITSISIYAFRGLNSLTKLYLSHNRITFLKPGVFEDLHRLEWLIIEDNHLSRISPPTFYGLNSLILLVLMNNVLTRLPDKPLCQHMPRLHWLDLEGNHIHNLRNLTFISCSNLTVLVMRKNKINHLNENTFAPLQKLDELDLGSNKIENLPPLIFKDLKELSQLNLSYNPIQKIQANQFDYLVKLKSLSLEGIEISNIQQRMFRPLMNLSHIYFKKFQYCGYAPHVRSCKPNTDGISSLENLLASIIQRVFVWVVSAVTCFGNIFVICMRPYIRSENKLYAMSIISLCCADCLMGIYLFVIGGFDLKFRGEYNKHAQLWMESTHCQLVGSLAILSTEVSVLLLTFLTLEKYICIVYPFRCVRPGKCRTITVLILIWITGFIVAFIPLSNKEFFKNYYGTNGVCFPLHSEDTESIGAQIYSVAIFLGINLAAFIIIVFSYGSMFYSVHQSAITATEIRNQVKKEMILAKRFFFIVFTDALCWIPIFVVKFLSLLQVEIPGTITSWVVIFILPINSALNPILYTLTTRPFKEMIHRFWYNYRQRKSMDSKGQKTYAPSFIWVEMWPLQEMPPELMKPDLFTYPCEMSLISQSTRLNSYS
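HEK293T cells stably expressing RXFP1 were pretreated with the PDE4 inhibitor Ro 20174, exposed to compounds for 30 min at 37C, lysed, and cAMP was read by TR-FRET. Data normalized to buffer (basal) and 29 nM porcine relaxin (100%).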
RXFP1 antag: RXFP1 (human) relaxin receptor antagonism | Q9HBX9 | activity change, negative = inhibition, % at 57.5 µM | HEK293-RXFP1, relaxin-stimulated cAMP HTRF, 30 min; hits give low values | AID 1259400 | hit rate 0.59% among 350,000;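 active = activity change of -60% or lower, but not beyond a set lower limit; inconclusive = change between -60% and -40%, or beyond the set limit; inactive = change above -40%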; note: % is set by controls: 0 for no effect and ±100 for the full control effect
CCT modulator: modulators of cytosolic chaperonin (CCT/TRiC) activity; purified chaperonin ATPase assay, HTRF ADP detection, 30 min; activity change, % (test concentration not listed), hits read low; hit rate 0.3% among 360,000; in the data active = activity change below about -30%; note: % is set by controls: 0 for no effect and ±100 for the full control effect
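TRiC at 40 or 20 nM final (batch-dependent) in 30 mM Tris pH 7.4, 100 mM KCl, 5 mM MgCl2, 1 mM DTT, with compound at single 76 uM and 10 uM ATP, 30 min at 37 deg C. ADP detected by HTRF Transcreener, 665/615 ratio.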
Numbers without * were called inactive; ? = inconclusive; . = not tested or not shown; [ ] = another dose, or the depositor's remark. Only some compounds are listed: those with a hit (about 1.2% of all), similar ones and a draw of the others. Unless noted, calls come from the whole dose curve; as a rule, active = well fitted curve in the direction sought with a large enough effect; inconclusive = small, poorly fitted or top-dose-only effect, or another doubt; inactive = no such curve, though single readings can be large; an effect the other way counts as inactive or inconclusive.

SMILES	MmCpn inh	gsp antag	gsp agonist	RXFP1 agonist	RXFP1 antag	CCT modulator
Cc1cccc(C)c1NC(=O)CN(Cc1ccc(Br)cc1)S(=O)(=O)c1ccccc1	.	.	.	-1.4%	-6.2	.
Cc1cc(C(=O)N/N=C/c2ccc(OCc3ccccc3)cc2)c(C)o1	2.4%	-29.8%	3.2%[15.4 µM]	-0.5%	-7.0	1.8
COc1ccc(-c2c(-c3ccccc3OC)sc3ccccc23)cc1C=O	?	-17.2%	20.3%	2.9%	.	-3.8
CCN(CC(=O)NCc1ccc(Cl)cc1)C(=O)NCc1ccc(Cl)cc1	-0.1%	-5.9%	-3.5%[15.4 µM]	0.4%	2.5	-2.4
CCN(CC)CCn1c2c(c(SCC(=O)Nc3ccccc3Cl)nc1=O)CCC2	0.5%	8.1%	0.1%	-1.4%	-1.4	-33.8*
CCOC(=O)c1cc(-c2ccccc2)n(CCC(=O)NCCc2cccc(C)c2)c1C	.	.	.	-1.4%	-30.6	.
O=C(CCCn1c(=S)[nH]c2cc3c(cc2c1=O)OCO3)N1CCN(c2ccccn2)CC1	1.2%	-10.0%	-10.5%	-1.5%	?	-2.2
O=C(Nc1ccc(Cc2ccncc2)cc1)c1ccc(S(=O)(=O)N2CCCC2)cc1	-4.0%	50.1µM*	8.4%	0.9%	-60.6*	1.1
Cc1ccc2nc(-c3ccc(SCC(=O)O)nc3)[nH]c2c1	-5.5%	5.2%	17.1%	4.3%	0.9	-1.2
CCOC(=O)N1CCC(NC(=O)CCS(=O)(=O)c2ccc3c(c2)CCN3C(=O)CC)CC1	-0.5%	5.9%	-1.4%	1.7%	-5.9	-1.6
O=P1(Nn2cnnc2)C=C(c2ccccc2)OC(c2ccccc2)=C1	2.3%	4.3%	-69.6%	-1.3%	-9.7	-5.5
Cc1c(C)n(C)c2ccc(C(=O)NCCN3CCOCC3)cc12	0.2%	-0.2%	0.7%	-3.3%	-5.0	0.1
COc1ccc(NC(=O)C2CCN(c3cc(C)nc(-c4ccccc4)n3)CC2)cc1	0.1%	-20.5%	7.3%	0.2%	-1.7	-63.7*
COc1ccc(S(=O)(=O)N2CCCCC2)cc1NC(=O)CSc1ncnc2ccccc12	?	26.8%	20µM*	?	.	1.0
Fc1ccccc1-c1ccc(/C=N/Nc2nc3ccccc3[nH]2)o1	-3.7%	39.8µM*	-27.2%	-0.5%	?	-0.1
CC(NCc1ccc(OCc2ccc(Cl)cc2)cc1)C(O)c1ccccc1 (stereo not given)	-2.7%	5.4%	-3.1%[15.4 µM]	1.6%	-99.9*	2.8
O=C1c2ccccc2NC(c2cnc3ccccc3n2)N1O (stereo not given)	-0.9%	-10.5%	22.4µM*	14.8%	-6.7	1.9
Cn1cnc(S(=O)(=O)N2CCCC(C(=O)NCc3ccccc3Cl)C2)c1 (stereo not given)	.	.	.	-0.3%	-8.4	.
COc1ccc([C@]23Cc4cc(OC)c(OC)cc4C(O2)C2=C(CCCC2=O)O3)cc1	-1.4%[15.4 µM]	.	.	2.3%[11.5 µM]	.	.
CN(C)c1nc(-c2ccccc2)ncc1S(=O)(=O)c1ccccc1	-3.6%	-7.8%	2.8%	1.6%	4.9	-32.3*
CC1CCC(NC(=O)COc2ccc(C(=O)c3ccccc3)cc2)CC1 (stereo not given)	2.5%	9.1%	-18.0%[15.4 µM]	-0.8%	8.0	-44.8*
CCCc1ncc(C(=O)O)s1	.	.	.	.	-0.5	.
CCn1ccc(C(=O)Nc2cccc(Cl)c2)n1	0.1%	-1.3%	26.9%	-0.3%	-0.5	-3.2
CC1(C(=O)NS(=O)(=O)c2ccc(Br)cc2)CCN1C(=O)CCc1cccs1 (stereo not given)	.	.	.	.	.	-0.8
Cc1ccc2nc(-c3cccnc3SCC(=O)N3c4ccccc4CC3C)[nH]c2c1 (stereo not given)	50.1µM*	9.3%	2.9%	16.0%	-0.1	0.9
SMILES	MmCpn inh	gsp antag	gsp agonist	RXFP1 agonist	RXFP1 antag	CCT modulator
COc1ccc(C2CC(c3ccccc3)=NN2C(=S)Nc2ccccc2)cc1 (stereo not given)	50.1µM*	-7.5%	5.4%[15.4 µM]	6.7%	-33.8	-8.6
CCN(CC)S(=O)(=O)c1cccc(NC(=O)CC2CCCC2)c1	2.8%	-1.5%	-27.1%[15.4 µM]	2.6%	-17.2	2.3
COc1ccc(-n2nnc3c(=O)n(CC(=O)NCC4CCCO4)cnc32)cc1 (stereo not given)	0.4%	35.4%	7.94µM*	11.2µM*	3.9	-0.2
COC(=O)c1sc(N2C(=O)C(O)=C(C(=O)c3ccc(C)o3)C2c2ccc(F)cc2)nc1C (stereo not given)	-8.3%	11.6%	?	8.91µM*	-12.0	1.0
COc1ccc(C(=O)Nc2ccc(-c3n[nH]c(=S)o3)cc2)cc1OC	-11.6%	-4.1%	19.8%	8.7%	2.0	0.5
CCOC(=O)N1CCN(c2c(F)cc3[nH]c(=S)[nH]c3c2Br)CC1	-1.6%	23.1%	-25.0%	5.1%	-64.6*	-6.5
OCCN(CCO)c1ccc2ccccc2c1	-11.9%	-8.4%	?	1.3%	-3.0	1.2
COc1ccc(OC)c(S(=O)(=O)N2CCC(C(=O)Nc3ccc(C)c(C)c3)CC2)c1	0.2%	28.2µM*	8.9%	-0.1%	-0.7	-1.3
CCc1nnc2c(N3CCN(c4cccc(C)c4)C(C)C3)nc3ccccc3n12 (stereo not given)	.	.	.	12.5%	-12.6	.
COc1ccc(-c2noc(CCC(=O)N3CCN(c4cccc(OC)c4)CC3)n2)cc1	0.0%	44.7µM*	.	.	.	-0.9
Cc1cccc(-c2nc3c(c(SCC(=O)N4CCOCC4)n2)Cc2c(CO)cnc(C)c2O3)c1	-0.7%	39.8µM*	0.5%	3.0%	-16.1	1.7
Cc1ccc2nc(SCC(=O)N3c4ccccc4CC3C)c(C)cc2c1 (stereo not given)	-1.5%	-3.4%	?	3.2%	-7.5	1.9
O=C(CN1C(=O)c2ccccc2S1(=O)=O)N1CCN(c2ccccc2F)CC1	0.9%	-2.5%	-36.6%	0.2%	-3.3	-1.3
Cc1ccc(C)c(N2CCN(C(=O)CCn3c(=S)[nH]c4cc5c(cc4c3=O)OCO5)CC2)c1	0.0%	7.3%	?	1.5%	-68.1*	-0.1
Cc1ccc(C(=O)Nc2nc(C(C)(C)C)cs2)s1	0.4%	-7.1%	-7.9%	2.2%	-22.0	2.1
N#Cc1c(C(F)(F)F)cc(-c2ccc(F)cc2)[nH]c1=O	3.4%	-12.2%	13.4%[15.4 µM]	11.6%	-7.4	-1.2
CCOc1ccc(/C=N/NC(=O)c2ccc(O)cc2)cc1CN1CC2CC(C1)c1cccc(=O)n1C2 (stereo not given)	-0.6%	39.8µM*	.	1.6%	.	-3.2
CN(C(=O)COC(=O)CSc1ccc([N+](=O)[O-])cc1)C1CCS(=O)(=O)C1 (stereo not given)	1.1%	-0.9%	7.6%[15.4 µM]	-0.2%	-100.5*	-1.6
S=c1[nH]cc(Oc2ccc(Cl)cc2Cl)c(=S)[nH]1	.	-4.1%	20µM*	.	22.8	-0.8
COc1cc(/C=C(/C#N)c2ccc(F)cc2)ccc1OCc1ccc(C(=O)O)o1	-2.0%	39.8µM*	5.8%	-0.6%	4.3	1.3
NS(=O)(=O)c1ccc(CCn2c(=S)[nH]c3ccccc3c2=O)cc1	-1.4%	0.1%	-23.4%[15.4 µM]	0.5%	-64.0*	-3.2
